According to PubChem BioAssay (NCATS):
Records with an inconclusive call do not appear. Activity calls are given as the source filed them. Calls come from the whole dose curve; as a rule, active = well fitted curve in the direction sought with a large enough effect; inconclusive = small, poorly fitted or top-dose-only effect, or another doubt; inactive = no such curve, though single readings can be large; an effect the other way counts as inactive or inconclusive.

Legend:
[1] = Quantitative High-Throughput drug screen in 47 multiple myeloma cell lines against the NCATS MIPE library collection: JIM3_ECACC cell viability assay (AID 1918963; note: nearly all actives have a fitted effect of over 35% in size)
Summary of the method: (§1)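 Myeloma cell lines, 500 cells per well, exposed to MIPE 4.0 library compounds for 48 h at 37C, 5% CO2. Viability from ATP by CellTiter-Glo luminescence; normalised to DMSO (100%) and media-only (0%) wells.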

[2] = Quantitative High-Throughput drug screen in 47 multiple myeloma cell lines against the NCATS MIPE library collection: INA6_PLB cell viability assay (AID 1918965; note: nearly all actives have a fitted effect of over 55% in size)
Summary of the method: as §1

[3] = Quantitative High-Throughput drug screen in 47 multiple myeloma cell lines against the NCATS MIPE library collection: JJN3_DSMZ cell viability assay (AID 1918966; note: nearly all actives have a fitted effect of over 50% in size)
Summary of the method: (§2)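 Approved and investigational drugs from MIPE 4.0 were added by pin tool to 500 cells per well. After 48 hours at 37C, ATP-based CellTiter-Glo luminescence indicated remaining viability.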

[4] = Quantitative High-Throughput drug screen in 47 multiple myeloma cell lines against the NCATS MIPE library collection: H1112_PLB cell viability assay (AID 1918967; note: nearly all actives have a fitted effect of over 30% in size)
Summary of the method: as §2

[5] = Quantitative High-Throughput drug screen in 47 multiple myeloma cell lines against the NCATS MIPE library collection: Karpas25_ECACC cell viability assay (AID 1918968; note: nearly all actives have a fitted effect of over 35% in size)
Summary of the method: as §2

[6] = Quantitative High-Throughput drug screen in 47 multiple myeloma cell lines against the NCATS MIPE library collection: KMS20_JCRB cell viability assay (AID 1918973); note: nearly all actives have a fitted effect of over 45% in size
Summary of the method: as §2

[7] = Quantitative High-Throughput drug screen in 47 multiple myeloma cell lines against the NCATS MIPE library collection: MMM1_PLB cell viability assay (AID 1918976); note: nearly all actives have a fitted effect of over 35% in size
Summary of the method: (§3)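 500 cells/well per myeloma line exposed to pinned MIPE 4.0 compounds for 48 h at 37 °C, 5% CO2. Viability read as ATP by CellTiter-Glo luminescence, normalised to DMSO-only (100%) and media-only (0%) wells.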

[8] = Quantitative High-Throughput drug screen in 47 multiple myeloma cell lines against the NCATS MIPE library collection: NCIH929_DSMZ cell viability assay (AID 1918978); note: nearly all actives have a fitted effect of over 35% in size
Summary of the method: as §3

[9] = Quantitative High-Throughput drug screen in 47 multiple myeloma cell lines against the NCATS MIPE library collection: MM1S_ATCC cell viability assay (AID 1918980); note: nearly all actives have a fitted effect of over 45% in size
Summary of the method: as §3

[10] = Quantitative High-Throughput drug screen in 47 multiple myeloma cell lines against the NCATS MIPE library collection: MM1R_ATCC cell viability assay (AID 1918981); note: nearly all actives have a fitted effect of over 35% in size
Summary of the method: as §3

[11] = Quantitative High-Throughput drug screen in 47 multiple myeloma cell lines against the NCATS MIPE library collection: LP1_DSMZ cell viability assay (AID 1918982); note: nearly all actives have a fitted effect of over 35% in size
Summary of the method: as §3

[12] = Quantitative High-Throughput drug screen in 47 multiple myeloma cell lines against the NCATS MIPE library collection: KMS27_JCRB cell viability assay (AID 1918970); note: nearly all actives have a fitted effect of over 30% in size
Summary of the method: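 ATP-based viability (CellTiter-Glo luminescence) is measured in cells treated 48 h with approved and investigational drugs at 37 °C. Controls are DMSO-only wells for full viability and media-only wells for none.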

[13] = Quantitative High-Throughput drug screen in 47 multiple myeloma cell lines against the NCATS MIPE library collection: KMS12BM_JCRB cell viability assay (AID 1918971); note: nearly all actives have a fitted effect of over 35% in size
Summary of the method: (§4)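 We plated 500 myeloma cells per well, pinned in MIPE 4.0 compounds, and incubated for 48 hours at 37C. ATP was then quantified with CellTiter-Glo, with DMSO and media-only wells defining 100% and 0%.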

[14] = Quantitative High-Throughput drug screen in 47 multiple myeloma cell lines against the NCATS MIPE library collection: KMS12PE_JCRB cell viability assay (AID 1918972); note: nearly all actives have a fitted effect of over 30% in size
Summary of the method: as §1

[15] = Quantitative High-Throughput drug screen in 47 multiple myeloma cell lines against the NCATS MIPE library collection: KMS21BM_JCRB cell viability assay (AID 1918974); settings: ATP luminescence, 48 h; viability: at 45.8 µM (top of the series) unless noted
Summary of the method: as §2

[16] = Quantitative High-Throughput drug screen in 47 multiple myeloma cell lines against the NCATS MIPE library collection: MOLP8_DSMZ cell viability assay (AID 1918977); note: nearly all actives have a fitted effect of over 45% in size
Summary of the method: as §3

[17] = Quantitative High-Throughput drug screen in 47 multiple myeloma cell lines against the NCATS MIPE library collection: OCIMY1_PLB cell viability assay (AID 1918979); note: nearly all actives have a fitted effect of over 35% in size
Summary of the method: as §3

[18] = Quantitative High-Throughput drug screen in 47 multiple myeloma cell lines against the NCATS MIPE library collection: KMS28PE_JCRB cell viability assay (AID 1918983); note: nearly all actives have a fitted effect of over 35% in size
Summary of the method: as §3

[19] = Quantitative High-Throughput drug screen in 47 multiple myeloma cell lines against the NCATS MIPE library collection: KMS26_JCRB cell viability assay (AID 1918975); note: nearly all actives have a fitted effect of over 45% in size
Summary of the method: as §4
Potency is the fitted concentration of half-maximal effect.

Compound | Potency [1] | Potency [2] | Potency [3] | Potency [4] | Potency [5] | Potency [6] | Potency [7] | Potency [8] | Potency [9] | Potency [10] | Potency [11] | Potency [12] | Potency [13] | Potency [14] | Potency [15] | Potency [16] | Potency [17] | Potency [18] | Potency [19]
Cc1nc2cnc3ccc(C#Cc4cccnc4)cc3c2n1-c1ccc(C(C)(C)C#N)cc1 | 0.148 µM (active) | 0.0833 µM (active) | 0.935 µM (active) | 0.166 µM (active) | 0.0264 µM (active) | 0.0148 µM (active) | 0.148 µM (active) | 0.0264 µM (active) | 0.0743 µM (active) | 0.166 µM (active) | 0.0833 µM (active) | – | – | – | – | – | – | – | –
CN1CCN(c2ccc3nc(-c4c(N)c5c(F)cccc5[nH]c4=O)[nH]c3c2)CC1 | 13.2 µM (active) | 1.32 µM (active) | 20.9 µM (active) | 7.43 µM (active) | 2.64 µM (active) | 1.32 µM (active) | 20.9 µM (active) | 2.35 µM (active) | 16.6 µM (active) | 13.2 µM (active) | – | 7.43 µM (active) | 16.6 µM (active) | 5.9 µM (active) | 4.69 µM (active) | 5.9 µM (active) | 18.7 µM (active) | 26.4 µM (active) | –
c1nc2nc(Nc3ccc(N4CCOCC4)cc3)nc(NC3CCCCC3)c2[nH]1 | 3.72 µM (active) | 2.96 µM (active) | 18.7 µM (active) | 5.9 µM (active) | 5.26 µM (active) | 4.69 µM (active) | 10.5 µM (active) | 3.72 µM (active) | 5.9 µM (active) | 14.8 µM (active) | – | 5.9 µM (active) | 20.9 µM (active) | 1.66 µM (active) | – | 8.33 µM (active) | 16.6 µM (active) | – | 16.6 µM (active)
CN1CCN(Cc2ccc(NC(=O)Nc3ccc(Oc4cc(NC(=O)C5CC5)ncn4)cc3)cc2C(F)(F)F)CC1 | 0.148 µM (active) | 0.132 µM (active) | 0.264 µM (active) | 0.148 µM (active) | 0.118 µM (active) | 0.132 µM (active) | 0.372 µM (active) | 0.132 µM (active) | 0.332 µM (active) | 0.332 µM (active) | 0.372 µM (active) | – | 0.469 µM (active) | inactive | – | 0.332 µM (active) | 1.18 µM (active) | 0.372 µM (active) | 0.418 µM (active)
Nc1nc(Nc2ccc(S(N)(=O)=O)cc2)nn1C(=O)c1c(F)cccc1F | 7.43 µM (active) | 1.48 µM (active) | 5.26 µM (active) | 8.33 µM (active) | 6.62 µM (active) | 4.18 µM (active) | 10.5 µM (active) | 4.18 µM (active) | 7.43 µM (active) | 6.62 µM (active) | 8.33 µM (active) | 4.18 µM (active) | 5.9 µM (active) | 6.62 µM (active) | – | – | – | 8.33 µM (active) | 7.43 µM (active)
Fc1cc(-c2cccc3ncc(-c4cnn(C5CCNCC5)c4)nc23)cc(F)c1CN1CCOCC1 | 16.6 µM (active) | 4.18 µM (active) | 16.6 µM (active) | 23.5 µM (active) | 7.43 µM (active) | 5.26 µM (active) | 23.5 µM (active) | 8.33 µM (active) | 20.9 µM (active) | 20.9 µM (active) | – | 8.33 µM (active) | 18.7 µM (active) | 6.62 µM (active) | – | 18.7 µM (active) | – | 23.5 µM (active) | 26.4 µM (active)
COc1cc(=C2C=c3ccccc3=N2)[nH]c1=Cc1[nH]c(C)cc1C | 2.35 µM (active) | 1.18 µM (active) | 1.87 µM (active) | 5.9 µM (active) | 0.743 µM (active) | 7.43 µM (active) | 2.09 µM (active) | 5.26 µM (active) | 4.18 µM (active) | 1.05 µM (active) | 0.743 µM (active) | 16.6 µM (active) | 1.66 µM (active) | 20.9 µM (active) | – | 0.469 µM (active) | – | 1.66 µM (active) | 2.35 µM (active)
Clc1ccc2ncc(-c3cccc(NC4CNC4)n3)n2c1 | 14.8 µM (active) | 5.9 µM (active) | 16.6 µM (active) | 11.8 µM (active) | 26.4 µM (active) | – | – | 20.9 µM (active) | 5.26 µM (active) | 16.6 µM (active) | 16.6 µM (active) | inactive | 23.5 µM (active) | 5.9 µM (active) | – | 14.8 µM (active) | 20.9 µM (active) | – | –
Cc1[nH]c2ccccc2c1CCNCc1ccc(C=CC(=O)NO)cc1 | 0.235 µM (active) | 0.0132 µM (active) | 0.0935 µM (active) | 0.105 µM (active) | 0.0209 µM (active) | – | – | 0.0526 µM (active) | 0.0743 µM (active) | 0.0296 µM (active) | – | – | 0.059 µM (active) | – | – | 0.0526 µM (active) | 0.166 µM (active) | 0.059 µM (active) | –
O=C(NCCS(=O)(=O)c1ccc(C(F)(F)F)cn1)c1ccc(Cl)cc1 | inactive | inactive | inactive | inactive | inactive | – | inactive | inactive | inactive | – | inactive | – | 0.0235 µM (active) | – | – | inactive | inactive | inactive | –
